Assay in all cases: DAPPL (digital affinity profiling via proximity ligation, sequencing); 10 mM Tris-HCl pH 7.5, 50 mM NaCl, 1 mM DTT, 4% glycerol, room temperature, 30 min; GST-TFs on glutathione beads, 16-mer random dsDNA library, 0.1% formaldehyde crosslink after washing; high values mean tight binding
In one assay the target is T1, FEV (Homo sapiens, UniProt Q99581 1-238).
T1 sequence: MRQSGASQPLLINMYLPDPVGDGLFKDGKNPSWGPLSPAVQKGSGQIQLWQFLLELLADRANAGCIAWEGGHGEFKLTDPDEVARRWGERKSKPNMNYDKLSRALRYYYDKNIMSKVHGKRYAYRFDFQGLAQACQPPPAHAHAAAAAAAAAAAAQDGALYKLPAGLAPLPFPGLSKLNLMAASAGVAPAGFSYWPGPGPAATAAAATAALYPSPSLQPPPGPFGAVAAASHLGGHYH
To be noted: protein: recombinant; tags: N-terminal GST; dsDNA, one strand shown. Put shortly: (§1)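 A tag-only sample was pooled with DNA-barcoded human transcription factors that had been expressed in yeast as GST fusions and captured on glutathione beads. The pools were incubated for 30 min at room temperature with 200 nmole of a random double-stranded 16-mer DNA library in Tris/NaCl/DTT/glycerol buffer, then washed, crosslinked with 0.1% formaldehyde, proximity-ligated (BsaI/T4 ligase, 1 h, 37 °C), PCR-amplified and sequenced on an Illumina NextSeq500. Binding signal is each hexamer's read frequency for a factor divided by its frequency for the tag-only sample.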

In the next assay the target is ETV5 (Homo sapiens, UniProt P41161 1-510). To be noted: protein: recombinant; tags: N-terminal GST; dsDNA, one strand shown. Put shortly: as §1
Another assay deals with HSF1 (Homo sapiens, UniProt Q00613 1-529). To be noted: protein: recombinant; tags: N-terminal GST; chain copies: 3; dsDNA, one strand shown. Put shortly: as §1
A further assay has as its target T2, SPIC (Homo sapiens, UniProt Q8N5J4 1-248).
T2 sequence: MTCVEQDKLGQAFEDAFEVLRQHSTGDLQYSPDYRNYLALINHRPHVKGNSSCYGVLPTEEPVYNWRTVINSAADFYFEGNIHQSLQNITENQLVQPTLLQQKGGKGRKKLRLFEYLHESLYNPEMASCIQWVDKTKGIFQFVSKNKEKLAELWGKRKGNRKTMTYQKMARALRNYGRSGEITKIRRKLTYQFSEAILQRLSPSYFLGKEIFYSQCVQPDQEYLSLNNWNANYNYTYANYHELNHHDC
To be noted: protein: recombinant; tags: N-terminal GST; dsDNA, one strand shown. The essentials: as §1

A further assay has as its target ELF4 (Homo sapiens, UniProt Q99607 1-663). To be noted: protein: recombinant; tags: N-terminal GST; dsDNA, one strand shown. Put shortly:
as §1

The next assay addresses T3, ELK4 (Homo sapiens, UniProt P28324-2 1-405).
T3 sequence: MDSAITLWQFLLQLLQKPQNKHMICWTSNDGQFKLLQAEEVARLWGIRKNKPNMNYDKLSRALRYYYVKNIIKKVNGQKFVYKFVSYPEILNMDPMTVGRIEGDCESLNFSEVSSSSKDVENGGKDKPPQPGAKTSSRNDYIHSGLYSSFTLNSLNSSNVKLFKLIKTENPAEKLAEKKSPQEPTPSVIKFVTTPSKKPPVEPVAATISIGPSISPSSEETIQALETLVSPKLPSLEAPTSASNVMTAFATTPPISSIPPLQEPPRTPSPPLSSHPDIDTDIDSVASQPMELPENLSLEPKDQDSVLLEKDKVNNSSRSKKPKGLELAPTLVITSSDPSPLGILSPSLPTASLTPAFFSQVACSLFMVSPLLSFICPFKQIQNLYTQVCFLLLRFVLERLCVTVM
To be noted: protein: recombinant; tags: N-terminal GST; dsDNA, one strand shown. The essentials: as §1

The next assay addresses T4, ETV2 (Homo sapiens, UniProt O00321 1-342).
T4 sequence: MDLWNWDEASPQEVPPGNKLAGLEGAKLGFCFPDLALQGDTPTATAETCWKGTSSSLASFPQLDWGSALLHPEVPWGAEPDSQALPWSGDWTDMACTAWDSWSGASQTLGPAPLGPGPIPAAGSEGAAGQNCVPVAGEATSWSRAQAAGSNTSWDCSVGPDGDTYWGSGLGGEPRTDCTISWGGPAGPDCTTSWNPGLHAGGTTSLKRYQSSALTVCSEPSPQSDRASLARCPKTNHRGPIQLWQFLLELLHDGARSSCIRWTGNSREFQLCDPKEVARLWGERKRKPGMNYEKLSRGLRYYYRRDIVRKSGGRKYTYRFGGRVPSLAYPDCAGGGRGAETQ
The note with it: protein: recombinant; tags: N-terminal GST; dsDNA, one strand shown. Put shortly: as §1

The next assay concerns the target T5, ELF3 (Homo sapiens, UniProt P78545 1-371).
T5 sequence: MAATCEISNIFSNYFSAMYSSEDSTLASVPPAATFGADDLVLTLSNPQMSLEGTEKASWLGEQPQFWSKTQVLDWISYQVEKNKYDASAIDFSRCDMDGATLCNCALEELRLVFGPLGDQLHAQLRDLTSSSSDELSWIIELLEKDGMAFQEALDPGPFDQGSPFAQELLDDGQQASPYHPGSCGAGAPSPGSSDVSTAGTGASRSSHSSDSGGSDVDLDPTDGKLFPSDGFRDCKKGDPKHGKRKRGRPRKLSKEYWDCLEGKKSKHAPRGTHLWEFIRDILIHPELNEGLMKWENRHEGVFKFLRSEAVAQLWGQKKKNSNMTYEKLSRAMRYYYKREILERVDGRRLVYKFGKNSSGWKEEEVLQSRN
The note with it: protein: recombinant; tags: N-terminal GST; dsDNA, one strand shown. The essentials: as §1

Another assay addresses CRX (Homo sapiens, UniProt O43186 1-299). To be noted: protein: recombinant; tags: N-terminal GST; dsDNA, one strand shown. The essentials: as §1
For another assay, the target named is ETV1 (Homo sapiens, UniProt P50549 1-477). The note with it: protein: recombinant; tags: N-terminal GST; dsDNA, one strand shown. Put shortly: as §1
A further assay has as its target T6, ERF (Homo sapiens, UniProt P50548 1-548).
T6 sequence: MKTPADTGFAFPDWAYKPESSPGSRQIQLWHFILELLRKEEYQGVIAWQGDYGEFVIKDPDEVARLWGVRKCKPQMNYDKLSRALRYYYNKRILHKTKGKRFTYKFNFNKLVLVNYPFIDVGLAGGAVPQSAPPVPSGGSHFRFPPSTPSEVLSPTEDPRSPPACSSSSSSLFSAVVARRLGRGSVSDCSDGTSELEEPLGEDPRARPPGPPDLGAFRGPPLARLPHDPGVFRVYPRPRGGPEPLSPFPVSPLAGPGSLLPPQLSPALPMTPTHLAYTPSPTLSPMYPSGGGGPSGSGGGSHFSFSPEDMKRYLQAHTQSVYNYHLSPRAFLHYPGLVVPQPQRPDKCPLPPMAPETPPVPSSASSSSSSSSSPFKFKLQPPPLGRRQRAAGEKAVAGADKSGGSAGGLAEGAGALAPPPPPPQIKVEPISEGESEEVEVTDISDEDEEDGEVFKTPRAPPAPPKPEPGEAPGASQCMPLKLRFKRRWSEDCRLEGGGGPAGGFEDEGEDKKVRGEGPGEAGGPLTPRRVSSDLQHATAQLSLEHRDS
The note with it: protein: recombinant; tags: N-terminal GST; dsDNA, one strand shown. The essentials: as §1

In another assay the target is T7, ETV3L (Homo sapiens, UniProt Q6ZN32 1-361).
T7 sequence: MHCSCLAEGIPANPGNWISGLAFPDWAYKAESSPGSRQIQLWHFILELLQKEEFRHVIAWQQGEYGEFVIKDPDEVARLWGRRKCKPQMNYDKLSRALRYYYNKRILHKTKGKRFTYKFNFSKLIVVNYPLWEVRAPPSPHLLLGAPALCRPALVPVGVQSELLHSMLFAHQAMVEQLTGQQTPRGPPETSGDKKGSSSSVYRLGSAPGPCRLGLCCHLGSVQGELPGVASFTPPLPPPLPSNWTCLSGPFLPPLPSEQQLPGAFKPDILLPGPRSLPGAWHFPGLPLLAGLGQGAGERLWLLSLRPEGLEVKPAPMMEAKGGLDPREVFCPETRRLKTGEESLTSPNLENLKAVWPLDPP
To be noted: protein: recombinant; tags: N-terminal GST; dsDNA, one strand shown. Put shortly:
as §1

The target of another assay is T8, ETS2 (Homo sapiens, UniProt P15036 1-469).
T8 sequence: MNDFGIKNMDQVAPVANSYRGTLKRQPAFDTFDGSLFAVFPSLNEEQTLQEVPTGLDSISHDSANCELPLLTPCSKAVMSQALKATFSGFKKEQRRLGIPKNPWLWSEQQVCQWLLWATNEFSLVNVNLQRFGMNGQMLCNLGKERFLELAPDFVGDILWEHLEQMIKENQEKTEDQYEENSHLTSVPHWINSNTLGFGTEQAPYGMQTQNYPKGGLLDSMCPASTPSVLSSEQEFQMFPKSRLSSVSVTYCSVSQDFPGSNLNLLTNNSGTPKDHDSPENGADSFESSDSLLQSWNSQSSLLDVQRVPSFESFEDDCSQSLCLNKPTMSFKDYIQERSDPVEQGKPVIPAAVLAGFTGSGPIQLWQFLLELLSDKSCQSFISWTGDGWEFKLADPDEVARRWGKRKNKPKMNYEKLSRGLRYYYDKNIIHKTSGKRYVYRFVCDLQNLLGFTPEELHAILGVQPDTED
The note with it: protein: recombinant; tags: N-terminal GST; dsDNA, one strand shown. Put shortly:
as §1

The next assay has as its target T9, SPDEF (Homo sapiens, UniProt O95238 1-335).
T9 sequence: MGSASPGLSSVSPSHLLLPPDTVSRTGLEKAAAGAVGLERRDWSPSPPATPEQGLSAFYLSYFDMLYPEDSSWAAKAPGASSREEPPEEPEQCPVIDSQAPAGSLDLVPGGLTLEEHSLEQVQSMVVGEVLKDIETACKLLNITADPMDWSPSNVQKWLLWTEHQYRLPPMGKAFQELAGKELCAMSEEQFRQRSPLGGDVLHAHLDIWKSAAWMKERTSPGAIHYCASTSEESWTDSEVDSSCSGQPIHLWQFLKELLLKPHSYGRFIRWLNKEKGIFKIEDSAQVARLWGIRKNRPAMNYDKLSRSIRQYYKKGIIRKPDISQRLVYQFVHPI
To be noted: protein: recombinant; tags: N-terminal GST; dsDNA, one strand shown. The essentials: as §1

In the next assay the target is T10, ETV7 (Homo sapiens, UniProt Q9Y603 1-341).
T10 sequence: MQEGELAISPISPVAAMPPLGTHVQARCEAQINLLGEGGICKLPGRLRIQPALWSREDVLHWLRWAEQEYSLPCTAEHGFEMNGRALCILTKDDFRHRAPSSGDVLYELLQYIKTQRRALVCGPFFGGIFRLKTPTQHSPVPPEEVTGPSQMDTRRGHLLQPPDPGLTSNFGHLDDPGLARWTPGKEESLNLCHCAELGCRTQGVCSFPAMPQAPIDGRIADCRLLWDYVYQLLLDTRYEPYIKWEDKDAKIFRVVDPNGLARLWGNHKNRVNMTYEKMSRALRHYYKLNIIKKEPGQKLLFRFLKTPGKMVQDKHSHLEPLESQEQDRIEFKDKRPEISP
The note with it: protein: recombinant; tags: N-terminal GST; dsDNA, one strand shown. The essentials: as §1

Another assay deals with T11, ELF5 (Homo sapiens, UniProt Q9UKW6-2 1-255).
T11 sequence: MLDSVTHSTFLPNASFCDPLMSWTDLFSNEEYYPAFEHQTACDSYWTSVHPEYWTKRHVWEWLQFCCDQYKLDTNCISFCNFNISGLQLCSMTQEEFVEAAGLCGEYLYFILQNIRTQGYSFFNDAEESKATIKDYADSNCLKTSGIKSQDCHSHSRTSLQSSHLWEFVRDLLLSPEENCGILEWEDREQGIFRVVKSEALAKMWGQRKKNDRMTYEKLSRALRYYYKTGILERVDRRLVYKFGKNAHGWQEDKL
The note with it: protein: recombinant; tags: N-terminal GST; dsDNA, one strand shown. The essentials: as §1

For the next assay, the target named is T12, ETV3 (Homo sapiens, UniProt P41162-2 1-143).
T12 sequence: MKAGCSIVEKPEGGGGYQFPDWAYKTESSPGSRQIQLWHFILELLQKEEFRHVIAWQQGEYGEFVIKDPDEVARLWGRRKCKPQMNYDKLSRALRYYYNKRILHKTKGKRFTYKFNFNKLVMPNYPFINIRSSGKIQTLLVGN
To be noted: protein: recombinant; tags: N-terminal GST; dsDNA, one strand shown. Put shortly: as §1

A further assay has as its target ETV6 (Homo sapiens, UniProt P41212 1-452). To be noted: protein: recombinant; tags: N-terminal GST; dsDNA, one strand shown. The essentials: as §1

Sequence of CRX (O43186 whole entry): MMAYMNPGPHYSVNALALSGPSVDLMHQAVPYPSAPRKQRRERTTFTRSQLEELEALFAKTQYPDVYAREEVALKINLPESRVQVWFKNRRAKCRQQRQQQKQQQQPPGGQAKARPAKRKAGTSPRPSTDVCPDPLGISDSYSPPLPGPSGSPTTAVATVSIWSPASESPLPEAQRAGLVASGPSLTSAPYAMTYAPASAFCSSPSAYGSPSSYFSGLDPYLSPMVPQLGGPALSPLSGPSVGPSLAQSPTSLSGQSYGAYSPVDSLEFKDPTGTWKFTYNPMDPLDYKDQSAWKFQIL
Sequence of ELF4 (Q99607 whole entry): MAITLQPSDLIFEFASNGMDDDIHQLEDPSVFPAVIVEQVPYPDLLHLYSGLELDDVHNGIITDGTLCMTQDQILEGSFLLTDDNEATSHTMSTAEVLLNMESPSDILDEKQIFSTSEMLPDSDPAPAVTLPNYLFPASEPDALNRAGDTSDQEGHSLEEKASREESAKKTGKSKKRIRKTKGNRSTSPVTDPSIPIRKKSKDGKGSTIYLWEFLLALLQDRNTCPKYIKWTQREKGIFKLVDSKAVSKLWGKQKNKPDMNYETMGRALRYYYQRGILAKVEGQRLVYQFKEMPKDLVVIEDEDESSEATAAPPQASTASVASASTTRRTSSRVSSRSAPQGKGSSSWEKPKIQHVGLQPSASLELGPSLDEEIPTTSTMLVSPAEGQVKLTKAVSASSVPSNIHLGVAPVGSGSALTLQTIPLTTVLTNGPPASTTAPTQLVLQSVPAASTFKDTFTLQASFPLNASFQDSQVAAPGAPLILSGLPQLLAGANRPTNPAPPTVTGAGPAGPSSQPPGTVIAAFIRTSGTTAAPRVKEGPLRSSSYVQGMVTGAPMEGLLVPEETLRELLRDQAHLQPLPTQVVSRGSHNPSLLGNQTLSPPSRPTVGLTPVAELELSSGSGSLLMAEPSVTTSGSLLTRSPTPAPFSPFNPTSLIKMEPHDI
Sequence of ETV6 (P41212 whole entry): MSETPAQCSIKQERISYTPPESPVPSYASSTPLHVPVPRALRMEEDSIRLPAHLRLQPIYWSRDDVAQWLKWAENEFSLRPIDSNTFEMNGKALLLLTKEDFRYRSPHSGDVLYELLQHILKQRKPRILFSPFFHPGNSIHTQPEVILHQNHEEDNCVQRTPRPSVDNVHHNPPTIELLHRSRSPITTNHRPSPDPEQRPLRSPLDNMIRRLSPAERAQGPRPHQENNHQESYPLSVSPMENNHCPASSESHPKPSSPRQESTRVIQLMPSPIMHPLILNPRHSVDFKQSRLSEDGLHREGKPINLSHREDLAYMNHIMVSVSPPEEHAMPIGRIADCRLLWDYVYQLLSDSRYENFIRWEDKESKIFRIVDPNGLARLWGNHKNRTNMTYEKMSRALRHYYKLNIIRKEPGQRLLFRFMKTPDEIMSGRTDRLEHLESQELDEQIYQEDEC
Sequence of ETV1 (P50549 whole entry): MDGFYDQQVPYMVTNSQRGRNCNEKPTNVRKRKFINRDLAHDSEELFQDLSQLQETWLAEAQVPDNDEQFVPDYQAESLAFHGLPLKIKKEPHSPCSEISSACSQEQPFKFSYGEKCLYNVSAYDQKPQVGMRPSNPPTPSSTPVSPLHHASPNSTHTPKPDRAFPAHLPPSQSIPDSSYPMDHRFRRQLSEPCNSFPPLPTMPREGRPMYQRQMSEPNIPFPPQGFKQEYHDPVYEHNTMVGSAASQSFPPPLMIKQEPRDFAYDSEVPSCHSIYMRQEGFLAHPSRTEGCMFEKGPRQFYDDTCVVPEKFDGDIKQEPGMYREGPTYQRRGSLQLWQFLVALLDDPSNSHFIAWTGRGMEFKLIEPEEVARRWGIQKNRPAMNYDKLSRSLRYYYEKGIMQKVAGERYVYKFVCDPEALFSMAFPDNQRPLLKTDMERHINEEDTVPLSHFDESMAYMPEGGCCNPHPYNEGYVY
Sequence of HSF1 (Q00613 whole entry): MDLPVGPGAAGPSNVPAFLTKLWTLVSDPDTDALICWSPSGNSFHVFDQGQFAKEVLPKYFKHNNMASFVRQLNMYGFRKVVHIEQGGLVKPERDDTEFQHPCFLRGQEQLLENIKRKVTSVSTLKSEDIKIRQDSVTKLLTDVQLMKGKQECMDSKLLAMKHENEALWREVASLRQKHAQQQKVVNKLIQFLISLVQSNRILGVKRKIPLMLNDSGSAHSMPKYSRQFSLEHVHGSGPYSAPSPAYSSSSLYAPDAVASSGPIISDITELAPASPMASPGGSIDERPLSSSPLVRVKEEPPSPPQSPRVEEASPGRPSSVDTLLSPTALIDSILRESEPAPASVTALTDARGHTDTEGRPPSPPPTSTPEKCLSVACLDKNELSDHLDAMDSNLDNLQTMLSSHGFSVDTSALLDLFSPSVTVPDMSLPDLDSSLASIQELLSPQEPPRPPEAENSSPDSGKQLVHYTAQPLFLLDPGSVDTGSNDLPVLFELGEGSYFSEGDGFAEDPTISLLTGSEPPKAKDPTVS
Sequence of ETV5 (P41161 whole entry): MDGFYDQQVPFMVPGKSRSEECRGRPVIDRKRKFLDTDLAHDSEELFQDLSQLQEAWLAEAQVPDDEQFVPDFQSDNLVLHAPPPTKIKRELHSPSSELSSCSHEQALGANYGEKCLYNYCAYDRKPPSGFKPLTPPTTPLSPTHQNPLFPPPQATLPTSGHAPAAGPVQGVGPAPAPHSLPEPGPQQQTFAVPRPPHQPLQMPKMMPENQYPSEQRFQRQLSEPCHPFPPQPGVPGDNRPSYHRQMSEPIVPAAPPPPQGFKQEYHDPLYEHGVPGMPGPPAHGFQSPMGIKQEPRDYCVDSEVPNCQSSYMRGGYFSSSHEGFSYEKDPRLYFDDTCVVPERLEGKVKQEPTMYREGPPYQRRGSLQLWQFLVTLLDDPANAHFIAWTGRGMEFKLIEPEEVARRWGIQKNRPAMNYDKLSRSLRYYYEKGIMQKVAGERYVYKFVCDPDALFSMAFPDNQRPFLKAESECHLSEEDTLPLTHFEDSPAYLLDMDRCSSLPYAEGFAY

For CTATGG, the binding signal is 1.15 fold enrichment (6-mer frequency, TF over GST control) in the assay with FEV; 1.23 fold enrichment (6-mer frequency, TF over GST control) with ETV5; 1.17 fold enrichment (6-mer frequency, TF over GST control) with HSF1; 1.14 fold enrichment (6-mer frequency, TF over GST control) with SPIC; 1.15 fold enrichment (6-mer frequency, TF over GST control) in the assay with ELF4; 1.24 fold enrichment (6-mer frequency, TF over GST control) with ELK4. Besides, the binding signal with ETV2 is 1.28 fold enrichment (6-mer frequency, TF over GST control); with ELF3, 1.25 fold enrichment (6-mer frequency, TF over GST control); in the assay with CRX it was 1.11 fold enrichment (6-mer frequency, TF over GST control); with ETV1 it was 1.18 fold enrichment (6-mer frequency, TF over GST control); with ERF it was 1.11 fold enrichment (6-mer frequency, TF over GST control); in the assay with ETV3L, 1.16 fold enrichment (6-mer frequency, TF over GST control). Also, the binding signal in the assay with ETS2 is 1.16 fold enrichment (6-mer frequency, TF over GST control); in the assay with SPDEF it was 1.29 fold enrichment (6-mer frequency, TF over GST control); in the assay with ETV7, 1.39 fold enrichment (6-mer frequency, TF over GST control); in the assay with ELF5, 1.09 fold enrichment (6-mer frequency, TF over GST control); with ETV3, 1.29 fold enrichment (6-mer frequency, TF over GST control); with ETV6, 1.09 fold enrichment (6-mer frequency, TF over GST control).

For the origin of these results see article PMC7862700, “An all-to-all approach to the identification of sequence-specific readers for epigenetic DNA modifications on cytosine”.
